± gives the standard deviation of the averaged measurements. The full ranking holds about 33,000 sequences; the median of “E-score (dimensionless, -0.5 to 0.5)” is about -0.049, and the highest 2% start at about 0.37. Shown is part of a subset that was picked to be rich in the highest values.
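Note: 200 nM protein in PBS on universal arrays averaged over duplicate arrays.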

The experiment concerns T1, PmTbr T-box DNA-binding domain (GST fusion).
T1 sequence: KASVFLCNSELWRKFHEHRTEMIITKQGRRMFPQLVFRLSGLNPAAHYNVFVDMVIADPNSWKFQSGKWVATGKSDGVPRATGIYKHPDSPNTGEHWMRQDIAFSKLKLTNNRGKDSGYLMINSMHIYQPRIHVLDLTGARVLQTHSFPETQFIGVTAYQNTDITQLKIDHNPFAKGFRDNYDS
Kind of experiment: PBM E-score of 8-mer (E-score (dimensionless, -0.5 to 0.5)); Tbr is Tbrain of the sea star Patiria miniata (Pm) or the sea urchin Strongylocentrotus purpuratus (Sp); higher = stronger binding preference. The following applies: the construct has about 5 more residues each side. The protocol: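 Universal protein-binding microarray (Agilent AMADID 016060, 60-bp probes with a 35-bp variable region) incubated with 200 nM GST-fused Patiria miniata Tbr T-box DNA-binding domain (residues 272-466) in PBS pH 7.5. Scored for every ungapped 8-mer (given with its reverse complement) by the Universal PBM Analysis Suite as E-score (modified Wilcoxon-Mann-Whitney enrichment, range -0.5 to 0.5; >0.45 counts as bound) and Z-score of median probe intensity. Two replicate arrays (datasets 1 and 2).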
Take ACAAGACC: the “PBM E-score of 8-mer” value is 0.0576 ± 0.017.
The same measure for CCGTGTGA: 0.335 ± 0.015; for AACCTCCC: -0.0756 ± 0.12; for CGGCGTCA: 0.219 ± 0.03.
Turning to GGTCACAC, the “PBM E-score of 8-mer” value came out at 0.4613 ± 0.0012.
CCTCACAA: the “PBM E-score of 8-mer” value is 0.155 ± 0.016.
Take ATTAGCAA: the “PBM E-score of 8-mer” value is 0.12 ± 0.092.
The same measure for CACCCCCG: 0.216 ± 0.014.
Regarding CTTGTCGC, the “PBM E-score of 8-mer” value was found to be 0.277 ± 0.012.
For TGCGTTAA, the “PBM E-score of 8-mer” value worked out at 0.109 ± 0.017.
The same measure for CTGTGTTA: 0.158 ± 0.045; for GAGGGTGA: 0.279 ± 0.005; for GTCATCAC: 0.2787 ± 0.00098.
The same measure for CGCGAGAA: 0.32 ± 0.0046; for AACCTCGC: 0.196 ± 0.035; for CGAGTGCG: 0.225 ± 0.033.
The figure for ATTGGCAC is 0.385 ± 0.0064; for GTGCTTGA it is 0.00432 ± 0.026; for AGGTGCCG it is 0.439 ± 0.0092.
In the case of ATAGCACG, the “PBM E-score of 8-mer” value turned out to be 0.358 ± 0.017.
The figure for GTCACCCA is 0.259 ± 0.056; for ATATACGA it is -0.298 ± 0.059.
The figure for TAAGTCTA is -0.0537 ± 0.026; for AAGGCCGA it is -0.191 ± 0.09.
The same measure for CCGCTATC: 0.177 ± 0.0022; for TGGCTACA: -0.117 ± 0.0015.
For the sequence ACATGGTG, the “PBM E-score of 8-mer” value worked out at 0.243 ± 0.0055.
On to CCTGTTGA, for which the “PBM E-score of 8-mer” value worked out at 0.091 ± 0.045.
The same measure for ACGTACTC: 0.061 ± 0.028; for CTGCGAAA: 0.368 ± 0.0074; for ATTAGAAC: -0.161 ± 0.0031.
CATACAGG: the “PBM E-score of 8-mer” value is -0.17 ± 0.0088.
The same measure for CGGCAATA: -0.0175 ± 0.065.
The same measure for TGTCGACA: 0.371 ± 0.0078.
The figure for GGCCTGAC is -0.103 ± 0.02.
As for CAACGCTC, the “PBM E-score of 8-mer” value stood at -0.0448 ± 0.0033.
For ACGTCGAC, the “PBM E-score of 8-mer” value is 0.115 ± 0.035.
The figure for CGTGTCCC is -0.0561 ± 0.065; for GCACTAGC it is 0.0942 ± 0.018.
In the case of ACAGCGCA, the “PBM E-score of 8-mer” value was -0.0538 ± 0.03.
The figure for TTGAGAAA is 0.0227 ± 0.14; for TAGTGATA it is 0.245 ± 0.035; for AACGTGCG it is 0.345 ± 0.029.
Turning to CACCTTCG, the “PBM E-score of 8-mer” value is 0.431 ± 0.02.
The figure for AACACATG is 0.317 ± 0.013.
The same measure for CACACTCA: 0.3814 ± 0.0034.
Regarding ATTATCCG, the “PBM E-score of 8-mer” value stood at -0.0296 ± 0.042.
On to CGCACCAG, for which the “PBM E-score of 8-mer” value was 0.2978 ± 0.0014.
The figure for AGTGCGGA is 0.265 ± 0.0086.
As for CGGCGTTA, the “PBM E-score of 8-mer” value is 0.189 ± 0.00085.
The same measure for ATGTGTTG: 0.398 ± 0.008.
The same measure for AACTGCAT: -0.201 ± 0.029; for CACCTTTC: 0.411 ± 0.034.
In the case of GTGTTGAA, the “PBM E-score of 8-mer” value turned out to be 0.4 ± 0.013.
The same measure for CACACCAG: 0.399 ± 0.018; for AGTCAATG: -0.195 ± 0.041.
In the case of AGTATGCG, the “PBM E-score of 8-mer” value is -0.0996 ± 0.096.
In the case of AGCCACGC, the “PBM E-score of 8-mer” value is -0.0441 ± 0.025.
The same measure for GTGGGCCA: -0.191 ± 0.031.
With CACACGGC, the “PBM E-score of 8-mer” value is 0.0461 ± 0.026.
For the sequence ACCCCCTC, the “PBM E-score of 8-mer” value is -0.00817 ± 0.062.
The figure for AAACCTTA is -0.0234 ± 0.053; for ATGTGTCC it is 0.0956 ± 0.026.
The figure for CAAGTGTC is 0.38 ± 0.031.
AAAGTGTG: the “PBM E-score of 8-mer” value stood at 0.435 ± 0.012.
As to ACTGTCAA, the “PBM E-score of 8-mer” value was determined as 0.162 ± 0.028.
The figure for TTGAGCAA is -0.0163 ± 0.022; for CTATGCAC it is -0.129 ± 0.042; for CTTCACAA it is 0.225 ± 0.058.
The same measure for ACTGTGAT: 0.152 ± 0.046; for AGTTCGCA: 0.378 ± 0.0033.
Turning to ACCGAATG, the “PBM E-score of 8-mer” value was determined as -0.119 ± 0.0097.
The figure for AGCTGTGG is 0.0136 ± 0.075; for CAGGTGTC it is 0.4791 ± 0.0044; for GAAGTGTA it is 0.293 ± 0.028.
GGCATTAA: the “PBM E-score of 8-mer” value was -0.146 ± 0.0047.
The figure for GGTGCCAA is 0.454 ± 0.006; for AGTTCTTG it is -0.0105 ± 0.0029; for AAGACACC it is 0.3306 ± 0.0024.
Take TCGTTTCA: the “PBM E-score of 8-mer” value came out at 0.145 ± 0.031.
As for CACAGGTG, the “PBM E-score of 8-mer” value stood at 0.461 ± 0.0062.
The same measure for AATGCTGG: -0.209 ± 0.026; for CACTGCTG: -0.132 ± 0.038.
As for CACTTGGC, the “PBM E-score of 8-mer” value is 0.236 ± 0.038.
The figure for AAATAGGT is 0.0404 ± 0.07.
Turning to AATCAACA, the “PBM E-score of 8-mer” value was determined as 0.231 ± 0.033.
The same measure for CTTAACAC: 0.434 ± 0.013; for GCTCACAC: 0.424 ± 0.01.
AGACAGAG: the “PBM E-score of 8-mer” value is -0.139 ± 0.052.
The figure for GGTCGCAC is 0.373 ± 0.018; for GTTAGGCA it is -0.0852 ± 0.013.
Regarding AGCACCCT, the “PBM E-score of 8-mer” value was 0.309 ± 0.031.
The figure for CATTGCCG is 0.0765 ± 0.039; for GCTTGCCC it is -0.245 ± 0.0072; for ATATTCTC it is -0.0331 ± 0.008.
The figure for ACTCTTTC is -0.00346 ± 0.013; for CCCTGGGA it is -0.131 ± 0.0026; for GTTTCGCA it is 0.3685 ± 0.0028.
The same measure for CACACCCA: 0.423 ± 0.012; for GGCATTTA: 0.00349 ± 0.0029; for CGAAGCCG: 0.155 ± 0.06.
As for AGAGCATC, the “PBM E-score of 8-mer” value worked out at -0.226 ± 0.1.
The figure for TACTTGAA is -0.262 ± 0.037; for TCGACACA it is 0.319 ± 0.016; for AATCTAAA it is -0.0399 ± 0.05.
The figure for ATGAGGTC is -0.00428 ± 0.033; for ATGACACA it is 0.314 ± 0.0075.
On to AGACTTTG, for which the “PBM E-score of 8-mer” value stood at -0.00767 ± 0.055.
Regarding ATGTGATA, the “PBM E-score of 8-mer” value was determined as 0.298 ± 0.048.
In the case of AAGTGTCT, the “PBM E-score of 8-mer” value was 0.329 ± 0.022.
On to AGTTGTCA, for which the “PBM E-score of 8-mer” value is 0.4064 ± 0.0017.
The same measure for CGCACTCA: 0.161 ± 0.074; for GGGCGAGA: 0.194 ± 0.052.
Regarding ACAGTGTC, the “PBM E-score of 8-mer” value is 0.238 ± 0.0038.
Take GATGGCGA: the “PBM E-score of 8-mer” value stood at 0.1142 ± 0.00067.

Values taken from the supplement of paper PMC4166925.
